Measured values: PubChem BioAssay (Tox21)
Records with an inconclusive call do not appear. Activity calls are given as the source filed them. Unless noted, calls come from the whole dose curve; as a rule, active = well fitted curve in the direction sought with a large enough effect in the repeat runs; inconclusive = weak or mixed curves; inactive = no such curve, though single readings can be large; an effect the other way counts as inactive or inconclusive.

Tests used:
[1] = qHTS assay for small molecule agonists of the p53 signaling pathway (AID 651631; calls by dose curve; note: nearly all actives have a fitted effect of over 15% in size)
Summary of the method: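 Stably transfected HCT-116 cells (beta-lactamase behind p53 response elements) get compounds after a 5 h settling period; 16 h later at 37 °C, FRET substrate is loaded and fluorescence read after 2 h.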

[2] = qHTS assay for small molecules that induce genotoxicity in human embryonic kidney cells expressing luciferase-tagged ATAD5 (AID 651632); note: nearly all actives have a fitted effect of over 15% in size
Summary of the method: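 HEK293T cells carrying a luciferase reporter tagged to ATAD5 were exposed to compound or DMSO vehicle for 16 hr at 37C, 5% CO2. Amplite was added, and after 30 min at room temperature luciferase activity was read as a marker of ATAD5 induction.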

[3] = qHTS assay for small molecule agonists of the p53 signaling pathway - cell viability (AID 651633; calls by dose curve;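 note: p53RE-bla HCT reporter cells with a stable beta-lactamase p53 reporter; series mostly up to about 83 µM; nearly all actives have a fitted effect of over 30% in size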)
Summary of the method: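 p53RE-bla cells, seeded at 4,000 per well and rested 5 h at 37 C/5% CO2, received compounds in DMSO for 16 h at 37 C. CellTiter-Glo was then added, and luminescence was read after 30 min at room temperature to gauge cytotoxicity.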

[4] = qHTS assay for small molecules that induce genotoxicity in human embryonic kidney cells expressing luciferase-tagged ATAD5 - cell viability (AID 651634; calls by dose curve; note: nearly all actives have a fitted effect of over 25% in size)
Summary of the method: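 HEK293T cells expressing luciferase-tagged ATAD5 were exposed to compound or DMSO for 15.5 hr at 37C, 5% CO2. Viability was then read as live-cell protease activity by CellTiter-Fluor fluorescence after 30 min at 37C.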

[5] = qHTS assay for small molecule disruptors of the mitochondrial membrane potential - cell viability (AID 720634; calls by dose curve;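 note: human HepG2 liver cancer cells; series mostly up to about 83 µM; nearly all actives have a fitted effect of over 20% in size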)
Summary of the method: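 HepG2 cells seeded overnight at 37 C, then exposed to compound or DMSO for 1 hr at 37 C, 5% CO2. m-MPI dye added, then CellTiter-Glo for 30 min at room temperature; viability read as ATP luminescence.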

[6] = qHTS assay for small molecule disruptors of the mitochondrial membrane potential (AID 720635)
Summary of the method: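 HepG2 cells (2,000/well) attached overnight at 37C, then took compound for 1 hr at 37C, 5% CO2. Mito-MPS dye was added for 30 min; fluorescence was read at 490/535 nm (monomers) and 540/590 nm (aggregates).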

[7] = qHTS assay to test for compound auto fluorescence at 590 nm (red) in HepG2 cells (AID 720674)
Summary of the method: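 Rose Bengal sodium served as the red fluorophore standard. HepG2 monolayers (overnight attachment, MEM with 10% FBS) were exposed to test compounds for 1 hr at 37 C and read at Ex 540/Em 590 nm.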

[8] = qHTS assay to test for compound auto fluorescence at 535 nm (green) in HepG2 cells (AID 720675)
[9] = qHTS assay to test for compound auto fluorescence at 460 nm (blue) in HEK293 cells (AID 720678)
Summary of the method: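 HEK293, 2,000 cells/well, 10% dialyzed FBS; attach 4-5 hr 37C; pin compound or DMSO; o/n 37C/5% CO2; fluorescence 405/460 nm; triamterene-equivalent units.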

[10] = qHTS assay to test for compound auto fluorescence at 535 nm (green) in HEK293 cells (AID 720680)
[11] = qHTS assay to test for compound auto fluorescence at 460 nm (blue) in HEK293 cell free culture (AID 720681)
Summary of the method: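 Test compounds were pinned into cell-free culture medium (DMEM with 10% FBS) and fluorescence was read directly at Ex/Em 405/460 nm. Signals were expressed as fluorescence equivalents of triamterene, with DMSO vehicle as control.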

[12] = qHTS assay to test for compound auto fluorescence at 535 nm (green) in HEK293 cell free culture (AID 720682)
Summary of the method: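 Using fluorescein as calibrant, autofluorescence was quantified at 485/535 nm in cell-free DMEM containing 10% FBS after pintool addition of compound or vehicle.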

[13] = qHTS assay to test for compound auto fluorescence at 590 nm (red) in HEK293 cell free culture (AID 720683)
Summary of the method: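 Tox21 10K library compounds were pinned into cell-free DMEM with 10% FBS and fluorescence was read at excitation 540 nm. Activity is expressed as Rose Bengal sodium equivalency.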

[14] = qHTS assay to test for compound auto fluorescence at 460 nm (blue) in HepG2 cell free culture (AID 720685)
Summary of the method: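 Compound (23 nL) or DMSO pinned into cell-free MEM with 10% FBS; blue fluorescence read at 405/460 nm excitation/emission, expressed as auto-fluorescence equivalency to triamterene.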

[15] = qHTS assay to test for compound auto fluorescence at 535 nm (green) in HepG2 cell free culture (AID 720686)
[16] = qHTS assay to test for compound auto fluorescence at 460 nm (blue) in HepG2 cells (AID 720687)
Summary of the method: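 Cells (2,000/well in MEM with 10% FBS) attached overnight at 37 C, then were exposed to compound or DMSO for 1 hr at 37 C, 5% CO2. Fluorescence read at Ex/Em 405/460 nm, expressed as triamterene-equivalent signal.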

[17] = target: Glucocorticoid receptor (Homo sapiens) (UniProt P04150); test: qHTS assay to identify small molecule antagonists of the glucocorticoid receptor (GR) signaling pathway (AID 720692; active = well fitted inhibition curve with a large enough effect in the signal ratio in the repeat runs, not every such curve was filed as active; the % refers to the signal ratio)
Chain of Glucocorticoid receptor (Homo sapiens) (P04150 whole entry, looked up): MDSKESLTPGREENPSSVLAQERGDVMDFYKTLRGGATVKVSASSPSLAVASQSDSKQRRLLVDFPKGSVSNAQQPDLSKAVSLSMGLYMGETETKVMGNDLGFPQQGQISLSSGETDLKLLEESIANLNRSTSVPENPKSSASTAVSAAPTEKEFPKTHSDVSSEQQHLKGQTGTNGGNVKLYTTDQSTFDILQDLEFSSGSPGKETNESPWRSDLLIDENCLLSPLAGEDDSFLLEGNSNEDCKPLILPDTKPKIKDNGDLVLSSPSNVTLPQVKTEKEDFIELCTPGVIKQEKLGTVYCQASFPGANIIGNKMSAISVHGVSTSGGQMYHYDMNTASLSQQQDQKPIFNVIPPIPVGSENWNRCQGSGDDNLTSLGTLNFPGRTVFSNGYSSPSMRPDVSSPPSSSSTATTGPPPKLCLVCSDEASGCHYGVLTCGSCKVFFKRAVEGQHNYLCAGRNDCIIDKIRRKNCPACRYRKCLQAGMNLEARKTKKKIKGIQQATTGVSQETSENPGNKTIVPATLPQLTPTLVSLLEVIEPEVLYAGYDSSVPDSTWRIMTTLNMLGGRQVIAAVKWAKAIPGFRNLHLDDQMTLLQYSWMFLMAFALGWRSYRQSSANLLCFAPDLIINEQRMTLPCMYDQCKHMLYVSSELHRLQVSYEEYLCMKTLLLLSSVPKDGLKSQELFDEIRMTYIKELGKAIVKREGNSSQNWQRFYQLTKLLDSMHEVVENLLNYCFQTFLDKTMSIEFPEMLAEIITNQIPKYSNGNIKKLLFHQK
Summary of the method: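 GR-bla HeLa cells (beta-lactamase reporter under glucocorticoid response element) were pre-plated 4 h at 37 C, treated with compounds plus 5 nM dexamethasone (final) for 18 h, then read by LiveBLAzer B/G FRET fluorescence after 2 h.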

[18] = qHTS assay to test for compound auto fluorescence at 590 nm (red) in HEK293 cells (AID 720679)
Summary of the method: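 Intensity at 540nm excitation and 590nm emission is reported as Rose Bengal sodium-equivalent autofluorescence. Measurements followed overnight exposure (37C, 5% CO2) of HEK293 cells, 2,000 per well, to 23 nL compound.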

[19] = qHTS assay to test for compound auto fluorescence at 590 nm (red) in HepG2 cell free culture (AID 720684)
Summary of the method: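 Measured in medium alone (MEM containing 10% FBS) following pintool addition of compound; emission at 590 nm with 540 nm excitation, referenced to Rose Bengal sodium.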

[20] = target: Glucocorticoid receptor (Homo sapiens) (UniProt P04150); test: qHTS assay to identify small molecule agonists of the glucocorticoid receptor (GR) signaling pathway (AID 720691; active = well fitted activation curve with a large enough effect in the signal ratio in the repeat runs, not every such curve was filed as active; the % refers to the signal ratio)
Summary of the method: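 GR-bla HeLa cells (beta-lactamase reporter under glucocorticoid response element) were plated 4 h at 37 C/5% CO2, given compounds in DMSO, and incubated 18 h at 37 C. LiveBLAzer B/G FRET substrate was added for 2 h at room temperature, then fluorescence intensity read.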
% is set by controls: 0 for no effect and ±100 for the full control effect.

CC(=O)c1cnccn1
inactive: Potency [1] | Potency [2] | Potency [3] | Potency [4] | outcome [5] | Potency [6] | outcome [7] | outcome [8] | outcome [9] | outcome [10] | outcome [11] | outcome [12] | outcome [13] | outcome [14] | outcome [15] | outcome [16] | Potency [17]

COc1cc(C)nc(-n2nc(C)cc2OC)n1
inactive: Potency [1] | Potency [2] | Potency [3] | Potency [4] | outcome [5] | Potency [6] | fluorescence, relative to Rose Bengal [7] -0.559% [at 18.6 µM] | fluorescence, % of fluorescein control [8] 0.0331% [at 18.6 µM] | fluorescence, % of fluorescent control [18] -0.0061% [at 18.6 µM] | fluorescence, % of fluorescein [10] -0.0757% [at 18.6 µM] | fluorescence, % of fluorescent control [11] -0.0196% [at 18.6 µM] | activity change [12] -0.0111% [at 18.6 µM] | fluorescence, % of fluorescent control [13] 0.134% [at 18.6 µM] | fluorescence, % of Rose Bengal [19] -0.183% [at 18.6 µM] | fluorescence, % of fluorescent control [14] -0.138% [at 18.6 µM] | fluorescence, % of fluorescein control [15] -0.0352% [at 18.6 µM] | Potency [20] | Potency [17]

CCCCCCCC1CCCC1=O (stereo unspecified)
inactive: Potency [1] | Potency [2] | Potency [3] | Potency [4] | outcome [5] | outcome [7] | outcome [8] | outcome [9] | outcome [18] | outcome [10] | outcome [11] | outcome [12] | outcome [13] | outcome [19] | outcome [14] | outcome [15] | outcome [16]

CC(COc1ccccc1)NN (stereo unspecified)
inactive: Potency [1] | Potency [2] | Potency [3] | Potency [4] | outcome [5] | Potency [6] | outcome [7] | outcome [8] | outcome [18] | outcome [10] | outcome [11] | outcome [12] | outcome [13] | outcome [19] | outcome [14] | outcome [15] | outcome [16] | Potency [20]

CCCCCC(C)N (stereo unspecified)
inactive: Potency [1] | Potency [2] | Potency [3] | Potency [4] | outcome [5] | Potency [6] | outcome [7] | outcome [8] | outcome [18] | outcome [10] | outcome [11] | outcome [12] | outcome [13] | outcome [19] | outcome [15] | outcome [16] | Potency [20] | Potency [17]

c1ccc(CCc2ccccc2)cc1
inactive: Potency [1] | Potency [2] | Potency [3] | Potency [4] | outcome [5] | Potency [6] | outcome [7] | outcome [8] | outcome [18] | outcome [10] | outcome [11] | outcome [12] | outcome [13] | outcome [14] | outcome [15] | outcome [16]

CC(C)CCCO
inactive: Potency [1] | Potency [2] | Potency [3] | Potency [4] | outcome [5] | outcome [7] | outcome [8] | outcome [9] | outcome [18] | outcome [10] | outcome [11] | outcome [12] | outcome [13] | outcome [15] | outcome [16] | Potency [20] | Potency [17]
